The structures appear in SMILES notation. Inconclusive results are not listed. Where a structure was tested more than once in an assay, its records may differ in their call. Active and inactive are the calls of the source. Rule for the calls, unless noted: active = hit-call score of the fitted dose curve at least 0.9, where 1 is the maximum; inactive = score below 0.9.

30 molecules from PubChem BioAssay (EPA / NIEHS) can be followed below.

A short description of test [1]: BSK_SAg_PBMCCytotoxicity: PBMC Cytotoxicity Assessment in the BioMAP Diversity Plus: SAg Assay (AID 2283093).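 For AC50: PBMC superantigen activated with SEB plus TSST-1 one hour after compound addition.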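 Note: PBMC viability measured as Alamar Blue reduction fluorescence at 546/580 nm; fitted both ways against DMSO so a hit may be loss or gain of signal.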 The note with it: primary human HUVEC with PBMC. The method, boiled down:
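Human umbilical vein endothelial cells co-cultured with PBMC; PBMC (75,000/well) pre-treated with compound 1 h, then activated with SEB and TSST-1 (20 ng/mL final each) for 90 h. Alamar Blue added 6 h, fluorescence 546/580 nm; bidirectional fit versus DMSO.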

Read-out in test [2]: Interleukin-8 (IL8), CXCL8 (gene 3576)
Put plainly: BSK_SAg_IL8: BioMAP Diversity Plus: SAg Assay for Interleukin-8 (IL8) Biomarker Activity (AID 2283094). Particulars: primary human HUVEC with PBMC; actives raise or lower the signal. The procedure, abridged:
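Human umbilical vein endothelial cells co-cultured with peripheral blood mononuclear cells; IL-8 measured by ELISA 24 h after chemical dosing. Bidirectional concentration-response fitting used DMSO as negative control and activity baseline.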

Test [3] is described as follows: BSK_SAg_Proliferation: Cell Proliferation Assessment in the BioMAP Diversity Plus: SAg Assay (AID 2283095).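 Note: relative cell number as total protein by SRB absorbance in sub-confluent culture.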 The note with it: primary human HUVEC with PBMC. The method, boiled down: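 Human umbilical vein endothelial cells co-cultured with peripheral blood mononuclear cells; total protein measured by sulforhodamine B staining (0.1% SRB after 10% TCA fixation), absorbance at 560 nm, at 96 h. Bidirectional fit against DMSO baseline.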

Test [4] can be described thus: BSK_SAg_SRB: Viability Assessment in the BioMAP Diversity Plus: SAg Assay (AID 2283096).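 Note: cells read one day after compound addition; hits may be either gain or loss of signal compared with DMSO.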 Particulars: primary human HUVEC with PBMC. The method, boiled down:
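Endothelial/PBMC primary human co-culture; compound 24 h; fix 10% TCA, stain 0.1% SRB, A560; protein content as cytotoxicity proxy; bidirectional curve fit, DMSO = baseline.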

The target of test [5] is human CYP2C9, CYP2C9 (gene 1559) (UniProt P11712). Description: NVS_ADME_hCYP2C9: NovaScreen (NVS) CYP450-related Enzyme Activity (ADME) Assay for human CYP2C9 (AID 2283108; active = hit-call score of the fitted dose curve at least 0.9, where 1 is the maximum). The method, boiled down: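 Cell-free assay of recombinant human CYP2C9 produced in Sf9 cells, with enzyme activity read by fluorescence intensity 0.75 h after compound addition. Loss of signal versus an acetonitrile negative control indicates inhibition. Primary screen used 10 uM in duplicate; actives were retested in concentration series.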

The target in test [6] is Cytochrome P450 2C19 (Homo sapiens) (UniProt P33261). Put plainly: NVS_ADME_hCYP2C19: NovaScreen (NVS) CYP450-related Enzyme Activity (ADME) Assay for human CYP2C19 (AID 2283113; active = hit-call score of the fitted dose curve at least 0.9, where 1 is the maximum;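 for AC50: potency for inhibition seen as loss of fluorescent signal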). The procedure, abridged: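 Cell-free assay of recombinant human CYP2C19 expressed in insect cells, with a fluorogenic substrate; fluorescence intensity read 1 hour after dosing. Loss of signal relative to acetonitrile negative control indicates inhibition. Primary screen at 10 uM in duplicate, then concentration series.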

The target of test [7] is human Dual Specificity Protein Phosphatase 3 (DUSP3), DUSP3 (gene 1845) (UniProt P51452). Put plainly: NVS_ENZ_hDUSP3: NovaScreen (NVS) Enzymatic Assay for human Dual Specificity Protein Phosphatase 3 (DUSP3) (AID 2283152; active = hit-call score of the fitted dose curve at least 0.9, where 1 is the maximum;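 note: phosphatase activity of recombinant human DUSP3 on a fluorogenic substrate without cells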). The method, boiled down:
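Cell-free assay with recombinant human DUSP3 and fluorogenic substrate, read by fluorescence intensity. Primary screen ran duplicate at 25 uM; actives followed up in concentration series; loss of signal versus DMSO scored.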

The target in test [8] is human CYP2D6, CYP2D6 (gene 1565) (UniProt P10635). Description: NVS_ADME_hCYP2D6: NovaScreen (NVS) CYP450-related Enzyme Activity (ADME) Assay for human CYP2D6 (AID 2283107; active = hit-call score of the fitted dose curve at least 0.9, where 1 is the maximum). The procedure, abridged: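 Cell-free assay using recombinant enzyme expressed in insect cells, with fluorescence-intensity readout of enzyme activity 1 hour after chemical dosing. Loss of signal versus acetonitrile negative control indicates inhibition. Primary screen ran in duplicate at 10 uM; actives were retested in concentration series.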

Test [9] has as its target human Matrix Metalloproteinase-9 (MMP9), MMP9 (gene 4318) (UniProt P14780). Put plainly: NVS_ENZ_hMMP9: NovaScreen (NVS) Enzymatic Assay for human Matrix Metalloproteinase-9 (MMP9) (AID 2283190; active = hit-call score of the fitted dose curve at least 0.9, where 1 is the maximum;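 note: cell-free recombinant MMP9 protease activity read by fluorescent substrate signal; active means inhibition seen as loss of fluorescence signal versus DMSO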). The procedure, abridged: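 Cell-free recombinant MMP9 enzyme activity measured by fluorescence intensity 1 h after dosing. Primary screen in duplicate at 25 uM, actives followed in concentration series; loss of signal relative to DMSO.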

The target in test [10] is Cytochrome P450 3A4 (Homo sapiens) (UniProt P08684). Put plainly: NVS_ADME_hCYP3A4: NovaScreen (NVS) CYP450-related Enzyme Activity (ADME) Assay for human CYP3A4 (AID 2283110; active = hit-call score of the fitted dose curve at least 0.9, where 1 is the maximum). The method, boiled down:
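Cell-free assay using insect-cell-expressed human CYP3A4 with a fluorogenic substrate; fluorescence intensity was read 0.33 hour after dosing. Loss of signal relative to acetonitrile vehicle indicated inhibition. Primary single-concentration screen at 10 uM, in duplicate, then concentration series.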

The target of test [11] is human CYP2B6, CYP2B6 (gene 1555) (UniProt P20813). Put plainly: NVS_ADME_hCYP2B6: NovaScreen (NVS) CYP450-related Enzyme Activity (ADME) Assay for human CYP2B6 (AID 2283101; active = hit-call score of the fitted dose curve at least 0.9, where 1 is the maximum). The method, boiled down: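 Recombinant human CYP2B6 with fluorogenic substrate, read by fluorescence intensity 1 h after dosing. Primary screen in duplicate at 10 uM, actives followed in concentration series; signal loss relative to acetonitrile control.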

The target in test [12] is human CYP1A2, CYP1A2 (gene 1544) (UniProt P05177). Description: NVS_ADME_hCYP1A2: NovaScreen (NVS) CYP450-related Enzyme Activity (ADME) Assay for human CYP1A2 (AID 2283102; active = hit-call score of the fitted dose curve at least 0.9, where 1 is the maximum). The procedure, abridged: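 Cell-free recombinant human CYP1A2 expressed in insect cells, with fluorogenic substrate; fluorescence intensity read 0.5 h after dosing. Loss of signal relative to acetonitrile baseline scored. Primary screen in duplicate at 10 uM; actives retested in concentration series.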

For test [13], the target named is human Caspase 5 (CASP5), CASP5 (gene 838) (UniProt P51878). Put plainly: NVS_ENZ_hCASP5: NovaScreen (NVS) Enzymatic Assay for human Caspase 5 (CASP5) (AID 2283137; active = hit-call score of the fitted dose curve at least 0.9, where 1 is the maximum). The procedure, abridged: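 Recombinant E. coli-expressed human caspase 5 in a cell-free enzyme assay; fluorescence intensity read 2 hours after chemical dosing. Single-concentration duplicate screen at 25 uM, then concentration-response up to 50 uM for hits; DMSO negative control.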

The target in test [14] is human Beta-secretase (BACE), BACE1 (gene 23621) (UniProt P56817). Put plainly: NVS_ENZ_hBACE: NovaScreen (NVS) Enzymatic Assay for human Beta-secretase (BACE) (AID 2283140; active = hit-call score of the fitted dose curve at least 0.9, where 1 is the maximum;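 note: hits are inhibitors that reduce fluorescent substrate signal versus DMSO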). The method, boiled down: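 Cell-free fluorescence-intensity assay of recombinant BACE1 expressed in SF9 cells, read 1 hour after dosing. Loss of signal indicates reduced protease activity, fitted relative to DMSO negative control. Primary screen at 25 uM in duplicate; actives followed in concentration series.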
human Beta-secretase (BACE), BACE1 (gene 23621), sequence (P56817 whole entry, looked up): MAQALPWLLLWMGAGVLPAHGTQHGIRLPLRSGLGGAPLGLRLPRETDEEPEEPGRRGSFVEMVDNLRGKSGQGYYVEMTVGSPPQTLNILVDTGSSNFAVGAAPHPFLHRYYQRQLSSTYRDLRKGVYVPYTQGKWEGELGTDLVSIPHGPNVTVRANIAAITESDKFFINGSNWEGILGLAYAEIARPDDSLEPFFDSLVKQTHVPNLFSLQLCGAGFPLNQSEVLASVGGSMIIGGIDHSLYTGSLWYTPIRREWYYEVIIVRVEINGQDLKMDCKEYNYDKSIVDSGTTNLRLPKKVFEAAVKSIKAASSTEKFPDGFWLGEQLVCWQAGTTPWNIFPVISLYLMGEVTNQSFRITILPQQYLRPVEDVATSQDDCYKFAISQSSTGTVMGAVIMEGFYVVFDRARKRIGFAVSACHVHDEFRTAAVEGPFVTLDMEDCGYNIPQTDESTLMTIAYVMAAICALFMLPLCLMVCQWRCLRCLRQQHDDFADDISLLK

human CYP2C9, CYP2C9 (gene 1559), sequence (P11712 whole entry, looked up): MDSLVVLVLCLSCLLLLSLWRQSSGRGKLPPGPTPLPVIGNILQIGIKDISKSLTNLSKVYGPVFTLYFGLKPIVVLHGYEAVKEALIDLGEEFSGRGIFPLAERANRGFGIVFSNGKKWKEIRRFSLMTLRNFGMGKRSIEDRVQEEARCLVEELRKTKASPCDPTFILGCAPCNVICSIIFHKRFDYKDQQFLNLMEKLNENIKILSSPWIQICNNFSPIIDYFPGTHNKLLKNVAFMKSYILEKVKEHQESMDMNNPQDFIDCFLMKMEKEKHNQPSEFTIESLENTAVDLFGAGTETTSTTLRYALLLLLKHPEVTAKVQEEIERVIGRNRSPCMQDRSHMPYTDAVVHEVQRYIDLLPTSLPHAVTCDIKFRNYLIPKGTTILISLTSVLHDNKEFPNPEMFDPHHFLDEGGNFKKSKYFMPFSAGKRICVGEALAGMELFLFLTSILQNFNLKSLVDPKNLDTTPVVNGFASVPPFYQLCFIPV
human CYP2D6, CYP2D6 (gene 1565), sequence (P10635 whole entry, looked up): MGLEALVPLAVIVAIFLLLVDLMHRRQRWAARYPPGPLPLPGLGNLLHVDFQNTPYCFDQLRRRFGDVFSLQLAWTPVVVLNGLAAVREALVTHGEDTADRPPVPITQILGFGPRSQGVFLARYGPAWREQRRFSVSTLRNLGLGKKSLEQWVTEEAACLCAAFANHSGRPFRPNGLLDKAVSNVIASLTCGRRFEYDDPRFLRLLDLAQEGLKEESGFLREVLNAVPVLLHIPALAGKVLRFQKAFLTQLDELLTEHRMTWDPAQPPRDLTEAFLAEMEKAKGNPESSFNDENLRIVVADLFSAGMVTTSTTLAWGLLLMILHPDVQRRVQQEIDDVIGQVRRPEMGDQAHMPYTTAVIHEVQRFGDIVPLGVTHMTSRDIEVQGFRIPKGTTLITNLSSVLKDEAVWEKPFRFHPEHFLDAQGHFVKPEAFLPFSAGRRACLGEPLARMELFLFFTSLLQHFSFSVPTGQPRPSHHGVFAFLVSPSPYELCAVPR
human Dual Specificity Protein Phosphatase 3 (DUSP3), DUSP3 (gene 1845), sequence (P51452 whole entry, looked up): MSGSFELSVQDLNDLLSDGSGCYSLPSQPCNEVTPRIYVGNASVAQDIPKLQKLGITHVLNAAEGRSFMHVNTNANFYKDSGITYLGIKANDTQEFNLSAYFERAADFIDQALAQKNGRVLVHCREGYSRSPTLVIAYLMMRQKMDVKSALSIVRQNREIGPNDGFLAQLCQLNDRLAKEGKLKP
human CYP2B6, CYP2B6 (gene 1555), sequence (P20813 whole entry, looked up): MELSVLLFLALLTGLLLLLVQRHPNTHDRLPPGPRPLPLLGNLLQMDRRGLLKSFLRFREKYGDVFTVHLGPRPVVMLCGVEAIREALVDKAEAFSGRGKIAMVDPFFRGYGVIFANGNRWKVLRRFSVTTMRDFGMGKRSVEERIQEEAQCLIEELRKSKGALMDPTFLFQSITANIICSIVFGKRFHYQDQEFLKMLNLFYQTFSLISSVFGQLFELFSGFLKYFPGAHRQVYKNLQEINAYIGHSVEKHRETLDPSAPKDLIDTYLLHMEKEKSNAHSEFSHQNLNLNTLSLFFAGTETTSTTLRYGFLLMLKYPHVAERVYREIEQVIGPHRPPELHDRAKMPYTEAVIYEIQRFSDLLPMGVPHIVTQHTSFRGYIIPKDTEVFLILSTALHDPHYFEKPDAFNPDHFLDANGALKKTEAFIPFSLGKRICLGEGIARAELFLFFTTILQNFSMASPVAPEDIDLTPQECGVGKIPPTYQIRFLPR
human CYP1A2, CYP1A2 (gene 1544), sequence (P05177 whole entry, looked up): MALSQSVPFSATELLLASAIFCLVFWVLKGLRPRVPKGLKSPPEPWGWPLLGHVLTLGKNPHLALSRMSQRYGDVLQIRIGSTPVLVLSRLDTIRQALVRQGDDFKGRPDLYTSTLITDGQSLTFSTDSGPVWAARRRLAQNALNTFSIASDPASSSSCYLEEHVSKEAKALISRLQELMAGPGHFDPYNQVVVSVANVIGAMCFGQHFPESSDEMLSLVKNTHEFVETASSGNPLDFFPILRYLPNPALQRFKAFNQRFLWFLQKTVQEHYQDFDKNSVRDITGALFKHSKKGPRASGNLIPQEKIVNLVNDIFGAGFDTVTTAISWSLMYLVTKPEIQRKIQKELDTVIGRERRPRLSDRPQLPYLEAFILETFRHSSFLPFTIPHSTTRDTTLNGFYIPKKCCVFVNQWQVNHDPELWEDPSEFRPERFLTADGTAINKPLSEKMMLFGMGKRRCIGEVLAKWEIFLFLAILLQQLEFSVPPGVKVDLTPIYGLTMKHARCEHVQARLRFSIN
human Matrix Metalloproteinase-9 (MMP9), MMP9 (gene 4318), sequence (P14780 whole entry, looked up): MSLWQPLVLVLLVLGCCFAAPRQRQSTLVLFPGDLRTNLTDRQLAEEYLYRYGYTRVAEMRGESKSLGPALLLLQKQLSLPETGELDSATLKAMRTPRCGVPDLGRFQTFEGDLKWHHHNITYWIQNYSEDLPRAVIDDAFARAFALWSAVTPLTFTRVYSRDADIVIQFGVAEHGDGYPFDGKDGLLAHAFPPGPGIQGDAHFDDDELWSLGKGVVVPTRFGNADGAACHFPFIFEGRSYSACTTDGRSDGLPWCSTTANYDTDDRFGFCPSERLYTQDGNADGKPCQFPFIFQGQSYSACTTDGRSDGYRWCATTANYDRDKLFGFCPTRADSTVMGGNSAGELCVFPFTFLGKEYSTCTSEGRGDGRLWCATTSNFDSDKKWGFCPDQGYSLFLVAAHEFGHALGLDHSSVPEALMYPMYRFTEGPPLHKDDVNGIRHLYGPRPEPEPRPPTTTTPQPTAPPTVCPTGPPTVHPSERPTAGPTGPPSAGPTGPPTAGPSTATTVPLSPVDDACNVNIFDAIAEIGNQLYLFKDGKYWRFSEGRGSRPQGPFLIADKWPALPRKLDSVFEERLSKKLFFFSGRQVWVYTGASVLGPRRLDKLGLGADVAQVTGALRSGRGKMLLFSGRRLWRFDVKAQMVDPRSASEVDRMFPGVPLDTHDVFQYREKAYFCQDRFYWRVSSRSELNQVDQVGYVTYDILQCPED
Cytochrome P450 3A4 (Homo sapiens), sequence (P08684 whole entry, looked up): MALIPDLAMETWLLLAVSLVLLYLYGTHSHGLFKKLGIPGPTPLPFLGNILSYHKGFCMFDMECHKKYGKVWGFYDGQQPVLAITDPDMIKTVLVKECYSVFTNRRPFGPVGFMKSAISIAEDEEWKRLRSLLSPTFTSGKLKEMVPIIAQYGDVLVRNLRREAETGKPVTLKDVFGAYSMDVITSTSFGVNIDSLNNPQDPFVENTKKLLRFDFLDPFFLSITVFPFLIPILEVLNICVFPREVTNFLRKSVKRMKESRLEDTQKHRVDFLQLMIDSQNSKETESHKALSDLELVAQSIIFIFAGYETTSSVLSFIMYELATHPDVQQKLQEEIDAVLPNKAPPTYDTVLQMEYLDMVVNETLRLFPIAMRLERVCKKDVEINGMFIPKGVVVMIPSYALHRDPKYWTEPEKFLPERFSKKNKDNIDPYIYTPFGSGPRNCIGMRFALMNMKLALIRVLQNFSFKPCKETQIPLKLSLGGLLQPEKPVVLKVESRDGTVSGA
human Caspase 5 (CASP5), CASP5 (gene 838), sequence (P51878 whole entry, looked up): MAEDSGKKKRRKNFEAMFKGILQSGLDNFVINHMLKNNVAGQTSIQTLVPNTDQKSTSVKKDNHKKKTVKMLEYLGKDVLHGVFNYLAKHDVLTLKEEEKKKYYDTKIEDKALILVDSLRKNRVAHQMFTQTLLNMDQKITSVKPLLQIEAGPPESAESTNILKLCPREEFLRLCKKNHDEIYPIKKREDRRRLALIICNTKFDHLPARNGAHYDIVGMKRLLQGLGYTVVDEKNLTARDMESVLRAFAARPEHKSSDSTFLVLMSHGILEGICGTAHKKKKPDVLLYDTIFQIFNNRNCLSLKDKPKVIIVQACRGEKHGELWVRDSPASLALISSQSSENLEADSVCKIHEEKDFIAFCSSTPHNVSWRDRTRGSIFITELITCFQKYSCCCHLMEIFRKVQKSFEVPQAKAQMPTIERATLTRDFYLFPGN

For `CCCCCC(C=O)=Cc1ccccc1`, the AC50 (usually the concentration at which the activity in the assay is half-maximal) in [1] is 31 µM (active); in test [3], 33.1 µM (active). Besides, the result in [2] and in test [4] was inactive.
`COc1ccc(CCN2CCC(Nc3nc4ccccc4n3Cc3ccc(F)cc3)CC2)cc1`: the concentration at half-maximal activity (AC50) in test [1] is 6.91 µM (active); in test [2], 2.39 µM (active); in test [3], 6.38 µM (active); in [4] it was 5 µM (active).
With `CC(=O)c1c(C)c([N+](=O)[O-])c(C(C)(C)C)c([N+](=O)[O-])c1C`, the result in test [1], in test [2], in [3] and in [4] was inactive.
For `CC1(C)C2=CCCC(C)(C)[C@]23CC[C@H]1C3`, the AC50 was 35.6 µM (active) in [1] and 31.6 µM (active) in [3]. Further, the outcome in [2] and in [4] was inactive.
For the molecule `CCOC(=O)C(C#N)=C(c1ccccc1)c1ccccc1`, the figures for the concentration at half-maximal activity (AC50) in [1], in [2] and in [3] were 1.24 µM (active), 20 µM (active) and 14.1 µM (active), respectively. Moreover, the result in [1], in [2], in [3] and in test [4] was inactive.
With `C=C(C)[C@H]1CC=C(C)C(=O)C1`, the outcome in test [1], in [2], in [3] and in [4] was inactive. Further, the AC50 in test [5] was 0.597 µM (active).
On to `Clc1cc(Cl)c(-c2c(Cl)c(Cl)cc(Cl)c2Cl)cc1Cl`, for which the concentration at half-maximal activity (AC50) in test [1] was 17.4 µM (active); in [2] it was 10 µM (active); in test [3] it was 14.3 µM (active). The outcome in test [4] was inactive.
`CC(C=O)Cc1ccc(C(C)(C)C)cc1` (stereo unspecified): the AC50 in test [1] is 20 µM (active). The result in test [2], in test [3] and in [4] was inactive.
For the molecule `CC(CN=Cc1ccccc1O)N=Cc1ccccc1O` (stereo unspecified), the result in test [1], in [2], in test [3] and in test [4] was inactive.
Turning to `CN(C)C(=S)SC(=S)N(C)C`, the half-maximal activity concentration (AC50) was 1.25 µM (active) in test [1], 0.0189 µM (active) in test [3], 1.03 µM (active) in test [6] and 0.326 µM (active) in [7]. Further, the outcome in test [2] and in test [4] was inactive.
As to `O=CN1CCOCC1`, the outcome in [1], in test [2], in test [3] and in test [4] was inactive.
As to `CS(=O)(=O)c1ccc(C2=C(c3ccccc3)C(=O)OC2)cc1`, the outcome in test [1], in [2], in test [3] and in [4] was inactive.
Consider `COc1cc(Cl)c(OC)cc1N`, for which the outcome in [1], in test [2], in test [3], in [4] and in test [5] was inactive. Further, the half-maximal activity concentration (AC50) in [8] is 0.992 µM (active).
Consider `C=CC(C)(O)CCC=C(C)C` (stereo unspecified), for which the outcome in [1], in test [2], in test [3] and in test [4] was inactive.
For `CCCCN(CCCC)C(=O)N(CCCC)CCCC`, the AC50 in [1] is 11 µM (active); in [2], 15.6 µM (active); in test [3], 7.83 µM (active); in test [4], 20 µM (active).
As for `COc1ccc(OC)c(N=Nc2c(O)ccc3ccccc23)c1`, the concentration at half-maximal activity (AC50) was 2.12 µM (active) in test [1] and 2.25 µM (active) in test [3]. Besides, the result in test [2] and in test [4] was inactive.
With `CC(=O)Nc1ccc(C(=O)CCl)cc1`, the concentration at half-maximal activity (AC50) is 4.16 µM (active) in test [1]; 4.9 µM (active) in test [2]; 0.92 µM (active) in test [3]; 6.11 µM (active) in test [4]; 3.64 µM (active) in [8].
For the molecule `CN(C)C(=O)Nc1ccc(Oc2ccc(Cl)cc2)cc1`, the result in [1], in [2], in test [3] and in [4] was inactive.
As to `CN(c1nccc(=O)[nH]1)C1CCN(c2nc3ccccc3n2Cc2ccc(F)cc2)CC1`, the result in [1], in test [2], in test [3] and in [4] was inactive.
As for `O=C1OC[C@H](Cc2cccc(O)c2)[C@H]1Cc1cccc(O)c1`, the outcome in test [1], in test [2], in test [3] and in test [4] was inactive. Besides, the AC50 is 0.686 µM (active) in test [6] and 5.03 µM (active) in [9].
Turning to `C[C@@H]1CCN(C(=O)[C@H](CCCN=C(N)N)NS(=O)(=O)c2cccc3c2NC[C@H](C)C3)[C@@H](C(=O)O)C1`, the result in test [1], in test [2], in [3] and in test [4] was inactive.
Turning to `CCCCOC(=O)CCCCCCCC(=O)OCCCC`, the result in test [1], in test [2], in [3], in test [4] and in test [7] was inactive. The half-maximal activity concentration (AC50) in test [10] is 3.8 µM (active).
Consider `Cc1cc(CCC(=O)OCCOCCOCCOC(=O)CCc2cc(C)c(O)c(C(C)(C)C)c2)cc(C(C)(C)C)c1O`, for which the AC50 is 25.2 µM (active) in test [1], 25.3 µM (active) in test [3], 32.2 µM (active) in test [4] and 2.45 µM (active) in test [6]. In test [2], the outcome was inactive.
On to `CS(=O)(=O)OCCCCOS(C)(=O)=O`, for which the outcome in test [1], in [2], in [3], in [4], in [11] and in [12] was inactive. Also, the molecule was called inactive in test [6]. The AC50 in [5] was 16 µM (active).
Turning to `C1=CC2C3C=CC(C3)C2C1` (stereo unspecified), the result in test [1], in test [2], in test [3] and in test [4] was inactive.
With `O=C(Nc1ccc2c(O)c(N=Nc3ccc(N=Nc4ccc(S(=O)(=O)O)cc4)cc3)c(S(=O)(=O)O)cc2c1)c1ccccc1`, the outcome in test [1], in test [2], in test [3] and in test [4] was inactive.
Regarding `IC(I)I`, the outcome in test [1], in test [2], in test [3] and in test [4] was inactive.
For `O=C1c2ccccc2C(=O)c2c(O)ccc(O)c21`, the half-maximal activity concentration (AC50) in [1] was 14.4 µM (active); in test [2], 3.15 µM (active); in test [3], 16.5 µM (active); in [13] it was 7.12 µM (active); in test [14], 25 µM (active). For the same molecule, in [4], the outcome was inactive.
On to `CCCCCCC(CO)CCCC` (stereo unspecified), for which the outcome in test [1], in test [2], in [3] and in test [4] was inactive. Further, the concentration at half-maximal activity (AC50) in [3] was 37.3 µM (active).
Regarding `O=C1OC2(c3ccccc31)c1ccc(O)c(Br)c1Oc1c2ccc(O)c1Br`, the outcome in test [1], in test [2] and in test [4] was inactive. Besides, the AC50 in test [3] is 8.3 µM (active).
